This is part of a sample that, as a whole, favours compounds with a hit. Of some 83,000 tested, about 20% had one in any assay.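 Values shown are percent growth following 48 h exposure of cells in 96-well plates to a single concentration of compound; below 10 was considered active.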 The source made the active and inactive calls.

Our source for the growth values is PubChem BioAssay (NCI).

In this assay the test system is SR leukemia. Kind of assay: NCI-60 one-dose screen, 48 h (100 = growth as untreated, 0 = no growth, -100 = all killed). Conditions: 10 µM unless noted.
Regarding `COc1ccc2c(c1)C(=O)/C(=C/c1cccnc1)CC2`, the growth was 30.7% (inactive).
In the case of `COc1cccc(-c2nc(SCC(=O)Nc3ccc(C(=O)/C=C/c4ccc(OC)c(OC)c4)cc3)[nH]c(=O)c2C#N)c1`, the growth is 60.6% (inactive).
Regarding `CCCn1c(=O)[nH]c(N)c([C@H]2c3ccccc3Oc3[nH]c(=O)n(CCC)c(=O)c32)c1=O`, the growth is 4.41% (active).
The same measure for `C=C1C(=O)O[C@H]2[C@H]1CC/C(COC(=O)NCc1ccc(OC)c(OC)c1)=C\CC[C@@]1(C)O[C@@H]21`: 6.13% (active); for `N#CN1CC[C@H](C(=O)Nc2cc3cc(C(N)=O)ccc3cn2)C1`: 0.903% (active).
The same measure for `O=C1c2c(O)cc(O)cc2-c2c(-c3ccc(O)cc3)oc3cc(O)cc1c23`: 0.6% (active); for `O=C1/C(=C/c2ccccc2O)N=C2SCCCN12`: 117% (inactive).
The same measure for `COc1ccc(CN2c3ccccc3Sc3ccccc32)c(C(F)(F)F)c1`: 12.1% (inactive).
As to `COc1ccc(-c2nc(SCC(=O)Nc3ccc(C(=O)/C=C/c4ccc(Cl)cc4)cc3)[nH]c(=O)c2C#N)cc1`, the growth is 72.3% (inactive).
The same measure for `COc1ccc2c(c1)CC/C(=C\c1cncc(Br)c1)C2=O`: 33.5% (inactive).
The same measure for `COc1ccc2c(c1)C(=O)/C(=C/c1ccccn1)CC2`: 7.35% (active); for `Cc1nc(Nc2ccc(F)c(Cl)c2)sc1C(=O)O`: 5.95% (active); for `CCOC(=O)c1sc(Nc2ccc(Cl)cc2)nc1C`: 11% (inactive).
The same measure for `CC(=O)c1cc(C(=O)c2ccc3c(c2)Sc2ccccc2N3)n2ccccc12`: 9.43% (active); for `CC(=O)O[C@H]1C(=O)[C@@]2(C)[C@H]([C@H](OC(=O)c3ccccc3)[C@]3(O)C[C@H](OC(=O)[C@H](OC(=O)CCC(=O)OC4CCC(S/N=C(N)/N=C(\N)N(C)C)CC4)[C@@H](NC(=O)c4ccccc4)c4ccccc4)C(C)=C1C3(C)C)[C@]1(OC(C)=O)CO[C@@H]1C[C@@H]2O` (stereo not given in full): 11.3% (inactive).
